Data on ten compounds can be found in paper PMC5540273 (PLoS ONE, 2017).

Test systems include MLK2; MLK3; MRCKA; MST1R; MST4.
Holding throughout (conditions): concentration: 1 μM, replicates: in singlicate; n = 1
The subject of the next test is T1, MLK1.
T1 construct: gene MAP3K9

In a further test the test system is T2, MRCKB.
T2 construct: gene CDC42BPB

The next test has as its system T3, MST1.
T3 construct: gene STK4

For the next test, the system named is T4, MST2.
T4 construct: gene STK3

For a further test, the system named is T5, MST3.
T5 construct: gene STK24
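Also: KINOMEscan kinase panel screen.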

For `Cc1ccc(S(=O)(=O)Nc2ccc(Nc3nccc(Nc4cccc5[nH]ncc45)n3)cc2)cc1` [GSK581271], the “%Inh” value with MLK1 worked out at 0%; with MLK2 it was 0%; in the test with MLK3, 0%; in the test on MRCKA, 7%; in the test with MRCKB it was 0%; in the test with MST1R it was 35%. Further, the “%Inh” value amounted to 46% in the test on MST1, 0% in the test with MST2, 11% in the test on MST3 and 0% in the test on MST4.

With `CCc1ccc(-c2ccc3c(c2)-c2c(cnn2C)S(=O)(=O)N3C)cc1`, the “%Inh” value was 7% in the test on MLK1; 0% in the test with MLK2; 0% in the test on MLK3; 0% with MRCKA; 0% in the test with MRCKB; 31% in the test on MST1R. Moreover, the “%Inh” value in the test with MST1, in the test with MST2, in the test on MST3 and in the test with MST4 was 0% each time.

On to `Cn1cc(-c2ccc3c(c2)CCN3C(=O)Cc2cccc(F)c2)c2c(N)ncnc21` [GSK2603358], for which the “%Inh” value is reported as 20% with MLK1; 11% with MLK2; 37% with MLK3; 5% in the test with MRCKA; 0% in the test on MRCKB; 49% with MST1R. The “%Inh” value with MST1 is 95.8%; in the test with MST2, 69%; in the test on MST3, 15%; in the test on MST4, 8%.

On to `COc1cccc(-c2ccc3c(NC(=O)C4CC4)n[nH]c3n2)c1` [SB-710903], for which the “%Inh” value in the test on MLK1 was 19%; with MLK2, 0%; with MLK3 it was 0%; with MRCKA, 21%; with MRCKB, 0%; in the test on MST1R it was 29%. Also, the “%Inh” value with MST1 is listed as 3%; with MST2, 0%; in the test on MST3 it was 0%; in the test with MST4 it was 0%.

Take `CCn1c(-c2nonc2N)nc2c(C#CC(C)(C)O)nc(OC[C@H](N)c3ccccc3)cc21` [GSK943949]: the “%Inh” value in the test on MLK1 was 0%; with MLK2, 23%; in the test with MLK3 it was 5%; in the test on MRCKA it was 0%; in the test on MRCKB, 5%; in the test with MST1R it was 1%. In addition, the “%Inh” value in the test with MST1 is 0%; in the test with MST2, 58%; in the test with MST3 it was 9%; in the test with MST4, 7%.

As to `O=C(Nc1cccc(-c2nn3ncccc3c2-c2ccnc(Nc3ccccc3)n2)c1)c1c(F)cccc1F` [GSK198271], the “%Inh” value in the test with MLK1 came to 0%; with MLK2 it was 0%; in the test with MLK3 it was 11%; in the test on MRCKA, 69%; with MRCKB, 88%; in the test on MST1R it was 15%. Besides, the “%Inh” value was determined as 47% in the test on MST1, 100% in the test on MST2, 12% in the test with MST3 and 0% with MST4.

Regarding `Cc1cccc(Nc2nc(N[C@H]3CCNC3)ncc2C(N)=O)c1.Cl` [GSK2197149], the “%Inh” value was determined as 92.9% in the test on MLK1; 4% with MLK2; 86% in the test with MLK3; 0% in the test on MRCKA; 0% with MRCKB; 0% in the test with MST1R. Also, the “%Inh” value with MST1 was found to be 43%; in the test on MST2 it was 0%; with MST3, 31%; in the test with MST4, 36%.

For the compound `CN1CCN(CCCNc2nccc(-c3c(-c4ccc(F)cc4)nn4cc(C(F)(F)F)ccc34)n2)CC1` [GW621581], the “%Inh” value in the test with MLK1 amounted to 0%; in the test on MLK2 it was 22%; with MLK3, 0%; in the test on MRCKA, 0%; in the test on MRCKB, 0%; with MST1R, 8%. For the same compound, the “%Inh” value in the test on MST1 is 11%; with MST2, 0%; with MST3, 19%; in the test on MST4, 0%.

With `Nc1ncc(-c2cccnc2)c2scc(-c3ccc4c(c3)CCN4C(=O)Cc3ccccc3)c12` [GSK683281], the “%Inh” value in the test with MLK1 was determined as 10%; in the test with MLK2, 11%; in the test on MLK3 it was 7%; in the test on MRCKA, 23%; in the test on MRCKB it was 79%; with MST1R, 78%. In addition, the “%Inh” value in the test with MST1 came to 95.8%; with MST2 it was 36%; in the test with MST3, 8%; in the test on MST4 it was 13%.

As for `Cc1ccc(C(=O)Nc2ccc(Nc3ccnc4cc(-c5nccs5)ccc34)cc2O)cc1.Cl` [GW494702], the “%Inh” value with MLK1 was determined as 0%; with MLK2, 0%; in the test with MLK3, 0%; in the test on MRCKA, 1%; in the test on MRCKB, 0%; in the test with MST1R, 34%. Further, the “%Inh” value in the test with MST1 stood at 0%; in the test with MST2, 5%; with MST3, 3%; in the test with MST4, 0%.
